Shown is part of a subset that was picked to be rich in hits.
RMI FANCM FP: disruptors of RMI1/RMI2 association with MM2 peptide – biochemical, fluorescence polarization, human, primary screen. RMI core complex with F-MM2 peptide; active compounds read low. 0.58% of 70,000 active. RMI core complex (RMI1/RMI2) binding to FANCM MM2 peptide, human. FP signal (polarization) at 33 µM; in the data active = FP signal below about 40
Numbers stand for hits; - = inactive; ! = repeats disagree.

SMILES	RMI FANCM FP
Cc1cc(NS(=O)(=O)c2ccc(NC(=O)c3ccc(Br)o3)cc2)no1	-
O=C1N=C(N2CCN(c3ccccc3F)CC2)S/C1=C\c1cccnc1	-
CCOC(=O)Cn1c(=NC(=O)c2ccccc2Br)sc2cccc(F)c21	-
Cc1ccc(C)c(S(=O)(=O)N=C2C=C(Cl)C(=O)c3ccccc32)c1	20
CCOc1ccc(-c2noc(CSc3nc4ccsc4c(=O)n3-c3cccc(OC)c3)n2)cc1	-
OC(CN1CCN(Cc2c(F)cccc2Cl)CC1)Cn1ccc2ccccc21 (stereo not drawn)	-
O=C(Cn1cnc(-c2ccccc2)cc1=O)NCCc1ccccc1	-
CCOCC(=O)Nc1cc(-c2ccco2)nn1-c1nc(C)c(C)c(=O)[nH]1	-
N#CCC(=O)NCC1CCCO1 (stereo not drawn)	-
O=C(c1cccnc1Oc1ccccc1)N1CCN(C2c3ccccc3-c3ccccc32)CC1	-
CN(C)c1ccc(-c2nc3ccccc3c(=O)[nH]2)c(Cl)c1	-
O=C(Nc1csc(-c2ccc(Oc3ccc(-c4nc(NC(=O)c5ccc(S(=O)(=O)N6CCOCC6)cc5)cs4)cc3)cc2)n1)c1ccc(S(=O)(=O)N2CCOCC2)cc1	9
CN(C)c1ccc(C(=O)NNc2c([N+](=O)[O-])cc(C(F)(F)F)cc2[N+](=O)[O-])cc1	-
Cc1coc2ccccc2c1=O	-
Cc1ccc(C)c(S(=O)(=O)N=C2C=C(SCC(=O)O)C(=O)c3ccccc32)c1	-
Fc1ccc2ncc(-c3ccc(Br)s3)nc2c1	9
COc1cccc(CNC(=O)Cn2c(=O)n(Cc3ccccc3Cl)c(=O)c3nccnc32)c1OC	-
O=C(O)c1ccccc1C(=O)N1CCN(C2c3ccccc3-c3ccccc32)CC1	32
O=c1oc2c(Cl)cc(Cl)cc2cc1-c1nc2ccccc2[nH]1	40
O=C(NCCO)C(=O)NCCC1CCCCN1S(=O)(=O)c1ccccc1 (stereo not drawn)	-
COc1ccccc1NC(=O)N(C1=NCCC1)c1cccc(F)c1	-
Cc1cc(C(=O)N2CCN(C3c4ccccc4-c4ccccc43)CC2)c(C)o1	-
CN1CCN(Cc2ccc(NC(=O)NCc3cccc4ccccc34)cc2)CC1	-
CCOC(=O)C(NC(=O)c1ccco1)(Nc1cc(C)on1)C(F)(F)F (stereo not drawn)	-
COc1ccc(-c2noc(CSc3nc4ccsc4c(=O)n3C)n2)cc1	-
SMILES	RMI FANCM FP
O=C(OC[C@H]1O[C@H](OC(=O)c2cc(O)c(O)c(OC(=O)c3cc(O)c(O)c(O)c3)c2)[C@H](OC(=O)c2cc(O)c(O)c(OC(=O)c3cc(O)c(O)c(O)c3)c2)[C@@H](OC(=O)c2cc(O)c(O)c(OC(=O)c3cc(O)c(O)c(O)c3)c2)[C@@H]1OC(=O)c1cc(O)c(O)c(OC(=O)c2cc(O)c(O)c(O)c2)c1)c1cc(O)c(O)c(OC(=O)c2cc(O)c(O)c(O)c2)c1	29
Cc1ccc(CNC(=O)CSc2nccn3nc(-c4ccc(Cl)cc4)cc23)cc1	-
CCOc1ccc(-c2noc(CSc3nc4ccsc4c(=O)n3C3CC3)n2)cc1	39
O=C(Nc1ccc(F)c(Cl)c1)C1CCN(c2ccc(-c3ccco3)nn2)CC1	-
CSc1ccccc1C(=O)Nc1ccc2sccc2c1	-
Cc1[nH]c2ccccc2c1C(Nc1ccccn1)c1cccc([N+](=O)[O-])c1 (stereo not drawn)	25!
Cc1ccc2oc(=O)cc(CN3CCOCC3)c2c1	-
NC(=O)C(=Cc1ccco1)C(N)=O	-
Cc1ccc(-c2csc(NC(=O)c3ccc([N+](=O)[O-])s3)n2)cc1	-
O=C(Nc1nc(-c2ccc(Br)cc2)cs1)c1ccc(Oc2ccc(C(=O)Nc3nc(-c4ccc(Br)cc4)cs3)cc2)cc1	-
C(=C\c1ccccc1)/CN1CCN(C(c2ccccc2)c2ccccc2)CC1	-
CC1=C(C)CC2C(=O)N(C(Cc3ccccc3)C(=O)O)C(=O)C2C1 (stereo not drawn)	-
COc1cc(C)c(C)cc1S(=O)(=O)NCCCc1ccc(N(C)C)cc1	-
COc1ccc(C)cc1S(=O)(=O)N1CCN(c2ccc(-c3ccncc3)nn2)CC1	-
CCOCC(=O)Nc1ccc2c(c1)OCC(C)(C)C(=O)N2	-
Cc1cc(-c2ccccc2)nc(SCC(=O)Nc2cccc(C(F)(F)F)c2)n1	-
O=[N+]([O-])c1ccc(SCCOS(=O)(=O)c2cccc(C(F)(F)F)c2)c2nonc12	-
Cc1nc(-n2nc(-c3cccs3)cc2NC(=O)c2cc3ccccc3o2)[nH]c(=O)c1C	-
CC(=O)Nc1cccc(NC(=O)C(=O)NC2CCCC2)c1	-
O=C(NCc1csc2ccccc12)c1ccc(OC(F)(F)F)cc1	-
Cc1ccc(C)c(-n2c(Cc3cc(=O)[nH]c(=O)[nH]3)nnc2SCC(=O)Nc2ccc(F)cc2F)c1	-
Cn1c(=O)c2c(SCC(=O)N3CCCC3)nc(-c3cccc([N+](=O)[O-])c3)nc2n(C)c1=O	-
O=C(CSc1ccc([N+](=O)[O-])cc1[N+](=O)[O-])Nc1cccc(C(F)(F)F)c1	14
Cc1cc(Nc2ccc(S(=O)(=O)Nc3cc(C)on3)cc2)c2ccc(C(F)(F)F)cc2n1	-
COc1ccc(CCC(=O)N2CCN(Cc3nc(-c4ccco4)cs3)CC2)cc1	-
SMILES	RMI FANCM FP
CC(=O)[C@]1(O)Cc2c(O)c3c(c(O)c2[C@@H](O[C@H]2C[C@H](N)[C@H](O)[C@H](C)O2)C1)C(=O)c1ccccc1C3=O	-
Cc1ccc2oc(C(=O)O)cc(=O)c2c1	-
O=C(Nc1sc2c(c1-c1nc3ccccc3s1)CCCC2)c1ccc2c(c1)OCCO2	-
CCCCCc1ccc(-c2ccc(C(=O)Oc3ccc(OCCC)cc3)cc2)nc1	-
Cc1ccc2nc(C)c(NC(=O)Cc3cccs3)c(=O)n2c1	28
COc1cn(CC(=O)NCCc2ccccc2)c(CN2CCCCC2)cc1=O	-
N#C/C(=N/OC(=O)c1ccc(Cl)cc1)S(=O)(=O)c1ccc(Cl)cc1	-
COCCN1CCC(CNS(=O)(=O)c2c(C)cc(C)cc2C)CC1	-
CC1CCCCN1C(=O)C12CCC(C)(/C(=N\O)C1)C2(C)C (stereo not drawn)	25
